# Only some compounds are listed: those with a hit (about 27% of all), similar ones and a draw of the others.
# CYP2C9 inh – blockers of cytochrome P450 2C9 activity – biochemical, luminescence, ADME assay, primary screen; inhibition, % at 5 µM; CYP2C9 Supersomes, luciferin-H conversion; 96,000 tested, 20% active; P11712;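 active means blocking of liver enzyme CYP2C9 beyond about 50% at 5 µM, limit read from the data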
# sEH act – soluble epoxide hydrolase activators, primary screen, biochemical, human sEH. purified human sEH enzymatic activity, activator screen. activation, % at 2 µM. 91,000 tested, 0.04% active. AID 717, 2007. Bifunctional epoxide hydrolase 2 (Homo sapiens), P34913; in the data active means activation above about 37%
# Target sequence (P34913 whole entry, looked up): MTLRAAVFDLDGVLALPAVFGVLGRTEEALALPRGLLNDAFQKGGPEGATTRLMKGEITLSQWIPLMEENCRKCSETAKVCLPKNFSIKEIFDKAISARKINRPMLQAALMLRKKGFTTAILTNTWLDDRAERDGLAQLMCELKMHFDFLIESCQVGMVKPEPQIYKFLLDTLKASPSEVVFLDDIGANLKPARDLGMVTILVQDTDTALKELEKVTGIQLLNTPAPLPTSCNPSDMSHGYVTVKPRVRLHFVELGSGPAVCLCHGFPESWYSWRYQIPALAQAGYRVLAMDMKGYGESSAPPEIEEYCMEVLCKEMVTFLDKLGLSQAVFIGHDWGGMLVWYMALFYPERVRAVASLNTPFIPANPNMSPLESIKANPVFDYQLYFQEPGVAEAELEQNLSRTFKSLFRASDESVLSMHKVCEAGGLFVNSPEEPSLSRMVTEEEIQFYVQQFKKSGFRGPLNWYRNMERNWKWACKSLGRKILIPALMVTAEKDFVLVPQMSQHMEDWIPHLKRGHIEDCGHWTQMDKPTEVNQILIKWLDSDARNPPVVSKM
# CYP2C19 act – human CYP2C19 activators, primary screen, biochemical, luminescence; recombinant CYP2C19, luciferin-H EGE luminescence; hits give high values; 0 = fully inhibited enzyme, 1 = untreated enzyme; activation factor at 5 µM; 96,000 tested, under 10 active; AID 1025, 2008;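 active means activation factor of at least 2 at 5 µM in the primary screen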;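 further: 0 = wells with 2.5 mM tranylcypromine and 1 = vehicle-only wells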
# CYP2C9 activ – human CYP2C9 activators, primary screen, biochemical, luminescence. recombinant CYP2C9, luciferin-H conversion; hits give high values; factor 1 = untreated enzyme, 0 = blocked. 96,000 tested, 1.4% active. activation factor at 5 µM;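 active means activation factor of 2 or more for CYP2C9 at a 5 µM dose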;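 further: 0 = sulfaphenazole-blocked wells and 1 = vehicle-only wells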
# CYP2C19 inhib – blockers of cytochrome P450 2C19 activity – biochemical, luminescence, ADME assay, primary screen | CYP2C19 Supersomes, luciferin-H EGE luminescence, 30 min | inhibition, % at 5 µM | 96,000 tested, 21% active;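 active means CYP2C19 inhibition above a set limit at 5 µM in the primary screen, cut at about 50% in these data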;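 further: plate controls were negative control wells for no effect and 2.5 mM tranylcypromine positive control for full effect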
# sEH inh – soluble epoxide hydrolase inhibitors, primary screen, biochemical, human sEH | Bifunctional epoxide hydrolase 2 (Homo sapiens), P34913 | recombinant human sEH enzymatic activity assay | inhibition, % at 2 µM | 91,000 tested, 0.34% active; in the data active means inhibition above about 80%
# * hit, by the source's call; nt = not tested or not shown.
SMILES,CYP2C9 inh,sEH act,CYP2C19 act,CYP2C9 activ,CYP2C19 inhib,sEH inh
O=C(CSc1nc2ccccc2c(=O)n1-c1ccccc1)NCc1ccco1,23,-8,0.6,0.8,43,7
O=C1CCC(C(=O)OCc2c(Cl)cccc2Cl)N1 (stereo unspecified),-16,-2,1.1,1.2,-9,4
O=C(CSc1nc2c(c(=O)n1-c1ccc(Br)cc1)SCC2)Nc1nccs1,27,47*,0.4,0.7,61*,-45
CCn1c(SCC(=O)N2CCCc3ccccc32)nnc1-c1cccs1,-24,-7,0.8,1.2,20,10
COC(=O)c1ccccc1NC(=O)COc1ccccc1,2,-4,0.5,1,53*,5
CCOCCCNC(=O)c1ccccc1SCC,nt,-6,nt,nt,nt,9
CC(C)(C)c1cc(C(C)(C)C)cc(S(=O)(=O)CCc2ccccn2)c1,22,8,0.8,0.8,17,-9
CCCNC(=O)c1ccccc1NC(=O)Nc1ccccc1C,24,1,0.5,0.8,51*,-1
CC(=O)Nc1ccc(N2CCN(C(=O)c3cccs3)CC2)cc1,2,nt,0.9,1,6,nt
Cc1ccc(C(=O)Nc2ccc(OCc3ccccc3)cc2)cc1[N+](=O)[O-],-2,16,0.8,1,24,-18
Cc1nc(NC(=O)CSc2ccccc2N)sc1C,76*,3,0.5,0.2,48,-2
CCn1c(SCc2ccc(C#N)cc2)nnc1-c1ccc(S(=O)(=O)N2CCCCC2)cc1,10,-5,0.8,0.9,17,6
COc1cccc(OCC(=O)Nc2ccccc2NC(C)=O)c1,-2,3,0.2,1,76*,-4
Cc1cccnc1NC(=O)COc1ccc2oc3c(c2c1)CCCC3,nt,-21,nt,nt,nt,25
COc1ccc(-c2nn(-c3ccccc3)cc2/C=N/NS(=O)(=O)c2ccccc2)cc1,63*,-9,0.9,0.4,8,11
CC1=NC(=O)C(N=Nc2cccc3ccccc23)N1c1ccccc1 (stereo unspecified),nt,0,nt,nt,nt,3
CSc1ccc(C2C(C#N)=C(N)N(c3ccccc3)C3=C2C(=O)CCC3)cc1 (stereo unspecified),90*,nt,0.3,0.1,74*,nt
O=C(Nc1ccccc1N1CCN(C(=O)c2ccccc2)CC1)c1cc(Br)ccc1Cl,82*,-13,0.3,0.2,71*,16
COc1ccc(NC(=O)NCc2ccncc2)c(OC)c1,30,5,0.6,0.7,40,-3
CCOC(=O)N1CCC(NC(=O)c2ccc3c(c2)N(Cc2ccccc2)CCS3)CC1,92*,nt,0.1,0.1,85*,nt
COc1cc(/C=N/n2cnnc2)ccc1OCCOc1ccccc1,58*,14,0.2,0.4,82*,-16
Nc1nonc1-c1noc(N2CCOCC2)n1,nt,-4,nt,nt,nt,6
Cc1nc(-c2ccccc2)sc1-c1nc(-c2cccs2)ncc1S(=O)(=O)c1ccccc1,62*,nt,0.8,0.4,17,nt
CCCc1cc(C(=O)N2CCN(C(c3ccccc3)c3ccccc3)CC2)no1,83*,nt,0.9,0.2,6,nt
Cc1c(NC(=O)C2C3C=CC(C3)C2C(=O)O)c(=O)n(-c2ccccc2)n1C (stereo unspecified),11,3,0.9,0.9,5,-5
CCN(CC)c1ccc(-c2nn3c(-c4cccnc4)nnc3s2)cc1,27,4,0.7,0.7,28,-3
COc1ccc(NC(=O)CSc2nnc(-c3ccco3)n2C)cc1,93*,nt,0.1,0.1,92*,nt

# Source: PubChem BioAssay
